Results on two compounds are retold here after PubChem BioAssay (NCATS).

Results filed as inconclusive are left out. Activity calls are given as the source filed them. Unless noted, the call rests on the fitted dose curve; in most records, active means well fitted curve in the direction sought with a large enough effect; inconclusive means small, poorly fitted or top-dose-only effect, or another doubt; inactive means no such curve, though single readings can be large; an effect the other way counts as inactive or inconclusive.

Experiment [1] is described as follows: AP1 Signaling Pathway (AID 357; active means well fitted curve in either direction with a large enough effect, not every such curve was filed as active; further: on the % scale 0 is the no-effect control and ±100 the full control effect). The note with it: ME-180 AP-1-bla reporter, EGF-induced, beta-lactamase ratio, 5 h; at 7.69 µM (top of the series) unless noted. In outline: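 First, ME-180 AP-1-bla cells were cultured overnight at 37 °C in low-serum Opti-MEM. Next, titrated compounds with EC50 EGF were incubated 5 hours. Finally, CCF4 was added for 2.5 hours and the 460/530 nm ratio recorded.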

Experiment [2] deals with Cytochrome P450 1A2 (Homo sapiens) (UniProt P05177). The experiment in a line: p450-cyp1a2 (AID 410; calls by dose curve). In outline: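 O-Demethylation of luciferin 6' methyl ether by human CYP1A2 is monitored as luciferase luminescence. Substrate sits at Km (100uM); enzyme is 20nM. Values are scaled to 57 uM furafylline as maximal inhibition.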
Chain of Cytochrome P450 1A2 (Homo sapiens) (P05177 whole entry, looked up): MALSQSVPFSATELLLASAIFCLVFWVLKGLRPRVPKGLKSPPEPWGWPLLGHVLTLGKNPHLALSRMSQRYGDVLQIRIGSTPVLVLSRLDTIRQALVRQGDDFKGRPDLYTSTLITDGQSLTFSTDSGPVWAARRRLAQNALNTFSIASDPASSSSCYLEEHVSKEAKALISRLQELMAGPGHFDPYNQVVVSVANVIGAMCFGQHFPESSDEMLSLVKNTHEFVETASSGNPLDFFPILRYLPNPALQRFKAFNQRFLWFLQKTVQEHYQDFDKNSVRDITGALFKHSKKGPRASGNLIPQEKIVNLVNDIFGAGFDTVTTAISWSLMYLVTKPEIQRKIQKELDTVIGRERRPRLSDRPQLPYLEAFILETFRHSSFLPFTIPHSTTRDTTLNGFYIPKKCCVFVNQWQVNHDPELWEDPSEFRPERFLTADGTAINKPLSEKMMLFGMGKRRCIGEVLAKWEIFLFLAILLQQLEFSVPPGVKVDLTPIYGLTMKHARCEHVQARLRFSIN
Experiment [3] is described as follows: NFAT Signaling Pathway (AID 444; active means well fitted curve in either direction with a large enough effect, not every such curve was filed as active;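 further: carbachol stimulus at about its EC50 of 1 µM final; on the % scale 0 is the no-effect control and ±100 the full control effect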). The note with it: Jurkat NFAT-bla M1, carbachol, beta-lactamase ratio, 5 h; at 7.69 µM (top of the series) unless noted. In outline:
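Jurkat cells carrying an NFAT-driven β-lactamase reporter and co-transfected muscarinic M1 receptor were treated with compound plus carbachol (1 uM final, an EC50 level) for 5 h at 37 °C. CCF4 loading followed for 1 h at RT; 460/530 nm ratio gave %activity.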

Experiment [4] can be described thus: Stat Signaling Pathway (AID 446; active means well fitted curve in either direction with a large enough effect, not every such curve was filed as active;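 further: ME-180 cervical cancer cells given 40 pM IL-6 alongside compound; SIE-controlled beta-lactamase reporter measured as 460/530 nm FRET emission ratio; on the % scale 0 is the no-effect control and ±100 the full control effect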). The note with it: ME-180 (cervical carcinoma) SIE beta-lactamase reporter, IL-6 stimulated, 5 h; at 7.69 µM (top of the series) unless noted. Summed up: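 FRET read-out (405 nm excitation, 460/530 nm emission) of a beta-lactamase reporter under a STAT-inducible element in ME-180 cervical carcinoma cells. Cells with compound receive 40 pM IL-6 for 5 h. Values are normalised to AC90 stimulation and AC90 JAK-inhibitor controls.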

For experiment [5], the target named is Glucocorticoid receptor (Homo sapiens) (UniProt P04150). The experiment in a line: GR-GFP Redistribution (AID 450;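 active means compounds whose dose series gives a full or clear partial fitted curve of increased nuclear translocation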; further: potency means the concentration at half of the fitted maximal effect). The note with it: U2OS GR-GFP nuclear translocation, laser cytometry, 2 h.
Chain of Glucocorticoid receptor (Homo sapiens) (P04150 whole entry, looked up, the tested form may be a part): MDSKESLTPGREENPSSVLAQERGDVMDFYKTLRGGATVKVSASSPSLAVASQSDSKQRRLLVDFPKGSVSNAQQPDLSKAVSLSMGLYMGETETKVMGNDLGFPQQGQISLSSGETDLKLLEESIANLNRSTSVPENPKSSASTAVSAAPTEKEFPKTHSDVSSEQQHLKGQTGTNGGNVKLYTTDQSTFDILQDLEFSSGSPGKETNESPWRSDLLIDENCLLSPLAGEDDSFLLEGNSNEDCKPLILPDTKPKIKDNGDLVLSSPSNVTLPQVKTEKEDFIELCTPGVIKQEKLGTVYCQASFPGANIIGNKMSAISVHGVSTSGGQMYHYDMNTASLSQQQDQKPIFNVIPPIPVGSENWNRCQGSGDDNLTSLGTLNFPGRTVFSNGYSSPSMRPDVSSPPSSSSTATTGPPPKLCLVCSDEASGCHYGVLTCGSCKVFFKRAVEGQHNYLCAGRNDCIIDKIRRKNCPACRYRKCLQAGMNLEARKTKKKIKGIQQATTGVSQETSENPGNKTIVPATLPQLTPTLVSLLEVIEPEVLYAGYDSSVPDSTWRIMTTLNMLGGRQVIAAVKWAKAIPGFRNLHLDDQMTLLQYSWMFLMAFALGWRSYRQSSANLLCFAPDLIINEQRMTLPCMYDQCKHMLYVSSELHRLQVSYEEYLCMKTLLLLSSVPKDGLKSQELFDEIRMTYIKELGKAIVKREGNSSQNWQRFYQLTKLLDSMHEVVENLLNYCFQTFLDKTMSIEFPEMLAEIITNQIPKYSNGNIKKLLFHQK
Experiment [6] has the same target. The experiment is described as follows: GR-EFC Redistribution (AID 451; calls by dose curve; further: potency means the concentration at half of the fitted maximal effect). Conditions: CHO-K1 GR-EFC translocation, beta-gal luminescence, 2 h. In outline: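 CHO-K1 cells stably expressing nuclear-localized β-gal enzyme acceptor and GR fused C-terminally to the enzyme donor fragment; ligand-driven nuclear translocation restores β-gal by complementation. Compounds titrated up to 46 uM final, 2 h at 37 °C; luminescence read.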

Experiment [7] addresses 3',5'-cyclic-AMP phosphodiesterase 4B (Homo sapiens) (UniProt Q07343). The experiment in a line: qHTS Assay for Inhibitors of PDE-IV (AID 607; active means well fitted activation curve with a large enough effect in the main read-out, with a control signal flat, not every such curve was filed as active; further: % of control where 0% means no effect). Summed up: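 Cell-based read-out of cAMP via a modified cyclic nucleotide-gated channel and membrane potential dye (535/590 nm) in HEK293 cells expressing PDE4 endogenously. Compounds tested up to 22.9 uM final; 100 uM RO 20-1724 reference.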

Experiment [8] can be described thus: qHTS Assay for Lipid Storage Modulators (AID 1519; calls by dose curve). The note with it: Drosophila S3 cells, BODIPY lipid droplet/cell ratio, laser cytometry, cells loaded with oleic acid; for activity change, negative = inhibition: at 25.7 µM (top of the series). In outline: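 Cells seeded at 5,000 per well were treated with compounds over a concentration series and loaded with oleic acid (400 uM, as added). Lipid droplet fluorescence (488 nm excitation, 500-530 nm channel) was read by laser-scanning cytometry and normalized to 20 uM Triacsin C.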

For experiment [9], the target named is ATP-dependent 6-phosphofructokinase (Trypanosoma brucei brucei) (UniProt O15648). The experiment in a line: qHTS Assay to Find Inhibitors of T. brucei phosphofructokinase: hit validation (AID 492961).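 Further: luminescence reports ADP formed as PFK phosphorylates fructose-6-phosphate with ATP; on the % scale 0 is the no-effect control and ±100 the full control effect.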 Summed up:
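Reaction: 0.1 M triethanolamine pH 8.0, 5 mM MgCl2, F6P 0.5 mM, ATP 0.1 mM, PFK 1.25 nM, 45 min RT. Read-out: ADP-Glo luminescence. Analysis: concentration-response fits, classed by r2 and efficacy.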

Experiment [10] concerns the target Ubiquitin carboxyl-terminal hydrolase 1 (Homo sapiens) (UniProt O94782). The experiment is described as follows: Inhibitors of USP1/UAF1: Pilot qHTS (AID 504865).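 Further: rhodamine fluorescence freed from ubiquitin-rhodamine substrate followed over time; top concentration of the series differs between compounds; on the % scale 0 is the no-effect control and ±100 the full control effect; nearly all actives have a fitted effect of over 35% in size.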 Summed up: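 1nM USP1/UAF1 + cpd, 15 min RT; start w/ Ub-Rho 150nM final; kinetic FL 480/540 nm, 6 reads q60 s. Buffer 50mM HEPES pH 7.8, 0.5mM EDTA, 1mM TCEP, 0.01% Tween-20, 0.1 mg/ml BSA.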
The target of experiment [11] is Luciferin 4-monooxygenase (Photinus pyralis) (UniProt P08659). The experiment is described as follows: Biochemical firefly luciferase enzyme assay for NPC (AID 624030).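 Further: purified P. pyralis luciferase at 10 nM with luciferin and ATP substrate; 0% = DMSO and -100% = full luciferase inhibition by PTC124 control; nearly all actives have a fitted effect of over 70% in size.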 Summed up:
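Counter-screen for direct inhibition of the luciferase enzyme by approved-drug library compounds, run at 10 nM enzyme in 50 mM Tris acetate (final). Luminescence was read within 5 min of enzyme-buffer addition and normalized to PTC124 versus DMSO (0%).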

A short description of experiment [12]: qHTS profiling for inhibitors of Plasmodium falciparum proliferation (AID 504749).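 Further: 0% = DMSO vehicle and full inhibition = artemisinin control; nearly all actives have a fitted effect of over 60% in size.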 Conditions: P. falciparum in erythrocytes, SYBR Green DNA, 72 h, at 12.8 µM (top of the series). Summed up:
(§1)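 Quantitative HTS: compounds pinned into medium, infected erythrocytes added (0.3% parasitemia, 2.5% hematocrit), 72 h culture at 37 C under 5% CO2. Saponin/Triton lysis with SYBR Green I, overnight RT, then fluorescence read.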

The subject of the next experiment is AS120. The experiment is described as above. Conditions: P. falciparum in erythrocytes, SYBR Green DNA, 72 h; series mostly up to 28.7 µM. In outline: as §1
A further experiment concerns CP238. The experiment is described as above. The note with it: P. falciparum in erythrocytes, SYBR Green DNA, 72 h; series mostly up to 12.8 µM. Summed up:
as §1

In another experiment the test system is FAB9. The description is as above. The note with it: P. falciparum in erythrocytes, SYBR Green DNA, 72 h; series mostly up to 12.8 µM. Summed up:
as §1

For experiment [13], the target named is Mitogen-activated protein kinase 10 (Mus musculus) (UniProt Q61831). The experiment in a line: JNK3 AlphaScreen Assay (AID 530; active means well fitted curve in either direction with a large enough effect, not every such curve was filed as active). Summed up: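 Phosphorylation of biotinylated GST-cJun(1-79) at Ser73 is measured by AlphaScreen proximity luminescence. Enzyme is JNK3 in HepG2 lysates activated with interleukin-1beta and tumor necrosis factor alpha; ATP is 10 uM final.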

Where [14] appears, read: measured here: cell count channel max response.
Setting [15] is: measured here: lipid channel max response.

Chain of Ubiquitin carboxyl-terminal hydrolase 1 (Homo sapiens) (O94782 whole entry, looked up): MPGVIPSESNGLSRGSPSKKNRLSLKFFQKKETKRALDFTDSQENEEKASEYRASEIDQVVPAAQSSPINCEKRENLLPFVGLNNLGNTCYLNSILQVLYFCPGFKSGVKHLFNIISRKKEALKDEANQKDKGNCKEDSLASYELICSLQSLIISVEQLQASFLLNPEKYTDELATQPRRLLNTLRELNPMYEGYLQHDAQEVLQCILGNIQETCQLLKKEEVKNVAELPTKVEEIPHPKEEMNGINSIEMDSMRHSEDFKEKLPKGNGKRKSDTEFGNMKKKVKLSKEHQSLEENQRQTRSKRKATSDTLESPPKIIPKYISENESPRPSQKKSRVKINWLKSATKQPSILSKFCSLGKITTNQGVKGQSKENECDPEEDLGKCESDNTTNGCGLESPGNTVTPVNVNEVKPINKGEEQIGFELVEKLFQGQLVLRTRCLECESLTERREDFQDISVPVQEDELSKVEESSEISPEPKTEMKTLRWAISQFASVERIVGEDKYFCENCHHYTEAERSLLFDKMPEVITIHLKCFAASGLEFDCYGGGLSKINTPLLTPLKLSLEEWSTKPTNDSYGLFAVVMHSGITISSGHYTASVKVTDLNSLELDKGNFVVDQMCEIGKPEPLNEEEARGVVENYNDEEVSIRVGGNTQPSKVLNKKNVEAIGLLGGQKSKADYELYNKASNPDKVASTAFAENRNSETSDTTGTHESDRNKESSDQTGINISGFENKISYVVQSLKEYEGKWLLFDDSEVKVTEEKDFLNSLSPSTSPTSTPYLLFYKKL
Chain of 3',5'-cyclic-AMP phosphodiesterase 4B (Homo sapiens) (Q07343 whole entry, looked up): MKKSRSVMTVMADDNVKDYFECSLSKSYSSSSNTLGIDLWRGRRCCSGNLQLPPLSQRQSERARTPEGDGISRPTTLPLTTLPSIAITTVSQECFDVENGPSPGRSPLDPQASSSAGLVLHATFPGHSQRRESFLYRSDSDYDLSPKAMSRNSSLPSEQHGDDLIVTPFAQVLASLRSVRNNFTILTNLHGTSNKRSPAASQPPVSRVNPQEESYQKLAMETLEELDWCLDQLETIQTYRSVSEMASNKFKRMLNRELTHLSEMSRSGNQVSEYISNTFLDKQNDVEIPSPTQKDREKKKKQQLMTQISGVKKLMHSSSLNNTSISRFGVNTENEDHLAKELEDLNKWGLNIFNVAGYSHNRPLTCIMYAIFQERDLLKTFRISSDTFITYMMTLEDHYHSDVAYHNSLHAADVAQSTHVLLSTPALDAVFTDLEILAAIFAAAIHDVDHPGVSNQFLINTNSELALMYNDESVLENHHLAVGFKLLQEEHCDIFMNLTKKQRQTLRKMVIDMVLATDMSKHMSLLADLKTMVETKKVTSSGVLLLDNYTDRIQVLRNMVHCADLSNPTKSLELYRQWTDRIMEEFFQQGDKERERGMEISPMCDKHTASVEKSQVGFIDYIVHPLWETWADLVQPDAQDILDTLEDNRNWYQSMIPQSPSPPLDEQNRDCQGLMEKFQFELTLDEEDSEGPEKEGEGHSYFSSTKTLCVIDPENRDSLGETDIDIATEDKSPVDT
Chain of Luciferin 4-monooxygenase (Photinus pyralis) (P08659 whole entry, looked up): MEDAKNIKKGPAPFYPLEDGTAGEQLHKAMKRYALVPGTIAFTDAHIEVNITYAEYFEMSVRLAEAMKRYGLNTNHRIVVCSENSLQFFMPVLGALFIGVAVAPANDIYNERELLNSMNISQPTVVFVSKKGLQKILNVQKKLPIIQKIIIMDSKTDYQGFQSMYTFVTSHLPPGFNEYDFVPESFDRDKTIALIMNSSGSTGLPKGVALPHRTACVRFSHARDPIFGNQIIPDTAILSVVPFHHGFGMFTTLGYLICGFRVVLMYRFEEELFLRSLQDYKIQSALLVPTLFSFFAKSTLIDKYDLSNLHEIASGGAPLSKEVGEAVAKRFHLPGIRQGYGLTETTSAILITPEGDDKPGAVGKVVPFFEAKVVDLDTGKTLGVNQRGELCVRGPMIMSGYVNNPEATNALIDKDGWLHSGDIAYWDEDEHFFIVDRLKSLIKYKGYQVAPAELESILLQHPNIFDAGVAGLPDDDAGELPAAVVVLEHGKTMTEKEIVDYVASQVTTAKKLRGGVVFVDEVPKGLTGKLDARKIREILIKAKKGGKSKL
Chain of ATP-dependent 6-phosphofructokinase (Trypanosoma brucei brucei) (O15648 whole entry, looked up): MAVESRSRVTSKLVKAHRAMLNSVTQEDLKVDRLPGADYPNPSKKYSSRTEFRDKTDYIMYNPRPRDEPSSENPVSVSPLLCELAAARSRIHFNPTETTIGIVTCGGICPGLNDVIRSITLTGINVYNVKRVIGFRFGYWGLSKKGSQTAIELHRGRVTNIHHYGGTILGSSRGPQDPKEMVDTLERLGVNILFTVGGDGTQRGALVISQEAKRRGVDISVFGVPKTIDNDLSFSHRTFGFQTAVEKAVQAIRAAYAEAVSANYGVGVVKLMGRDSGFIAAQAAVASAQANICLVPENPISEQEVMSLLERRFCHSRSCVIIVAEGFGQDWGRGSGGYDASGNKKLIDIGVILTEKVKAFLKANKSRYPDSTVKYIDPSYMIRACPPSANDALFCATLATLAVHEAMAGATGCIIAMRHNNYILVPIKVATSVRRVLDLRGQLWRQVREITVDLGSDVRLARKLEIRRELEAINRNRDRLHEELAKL

Take `CC1(C)O[C@@H]2C[C@H]3[C@H]4C[C@H](F)C5=CC(=O)C=C[C@@]5(C)[C@@H]4[C@H](O)C[C@]3(C)[C@]2(C(=O)CO)O1`: the activity change, negative = inhibition in experiment [1] was 21.4% [at 17.2 µM] (inactive); in experiment [3], -5.12% [at 17.2 µM] (inactive); in experiment [8] it was -4.94% (inactive). Also, the Potency result (in experiment [2]; in [7]; in [10]; in the experiment with AS120; with CP238; in the experiment with FAB9) was “inactive” throughout. Besides, the activity, negative = inhibition in [4] is -5.69% [at 17.2 µM] (inactive); in experiment [12] (parasite line A), -1.94% (inactive); in experiment [12] (parasite line B), 13.2% (inactive). The figures for the Potency in experiment [5] and in [6] were 0.00395 µM (active) and 0.00485 µM (active), respectively. Besides, the max response was -24% in experiment [8] (setting [14]) and -28.6% in [8] (setting [15]). Also, the result in [9] and in [11] was inactive.
For `NC(N)=NC[C@@H]1COC2(CCCCC2)O1`, the values for the activity change, negative = inhibition in experiment [1], in [3] and in experiment [8] were 13.7% [at 17.2 µM] (inactive), 18.5% [at 17.2 µM] (inactive) and -0.418% (inactive), respectively. Besides, the Potency entry (in experiment [2]; in experiment [13]; in [7]; in [10]; in the experiment on AS120; with CP238) was “inactive” throughout. Also, the Potency result in the experiment with FAB9 was “inactive”. The values for the activity, negative = inhibition in experiment [4], in experiment [12] (parasite line A) and in [12] (parasite line B) were 6.54% [at 17.2 µM] (inactive), -12.1% (inactive) and -13% (inactive), respectively. Moreover, the Potency in experiment [5] and in experiment [6] was > 20.6 µM (inactive) throughout. The max response is -12.5% in experiment [8] (setting [14]) and -12.6% in experiment [8] (setting [15]). Besides, the outcome in experiment [9] and in experiment [11] was inactive.
